Results filed as inconclusive are left out. Active and inactive are the calls of the source. Unless noted, calls follow the shape of the dose curve; as a rule, active = well fitted curve in the direction sought with a large enough effect in the repeat runs; inconclusive = weak or mixed curves; inactive = no such curve, though single readings can be large; an effect the other way counts as inactive or inconclusive.
How the values were obtained:
[1] = qHTS assay to identify small molecule antagonists of the constitutive androstane receptor (CAR) signaling pathway - cell viability counter screen (AID 1224837); also: nearly all actives have a fitted effect of over 45% in size; also: potency is read from the fitted curve at half-maximal effect
Procedure, shortened: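 CITCO at 50 nM final was added alongside compounds (15 concentrations) to double-stable hCAR/CYP2B6-2.2kb HepG2 cells. Following 23 hr at 37 C, cell viability was quantified by CellTiter-Fluor fluorescence intensity.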

[2] = molecular target: Nuclear receptor subfamily 1 group I member 3 (Homo sapiens) (UniProt Q14994); experiment: qHTS assay to identify small molecule antagonists of the constitutive androstane receptor (CAR) signaling pathway (AID 1224838); also: nearly all actives have a fitted effect of over 40% in size; also: potency is read from the fitted curve at half-maximal effect
Procedure, shortened: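 Inhibition of CITCO-driven (50 nM final) CYP2B6 reporter expression is measured in HepG2 cells stably carrying hCAR. Fifteen compound concentrations are applied for 24 h at 37 C, followed by luciferase luminescence.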

[3] = molecular target: Nuclear receptor subfamily 1 group I member 3 (Homo sapiens) (UniProt Q14994); experiment: qHTS assay to identify small molecule agonists of the constitutive androstane receptor (CAR) signaling pathway (AID 1224839); also: nearly all actives have a fitted effect of over 15% in size
Procedure, shortened: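 Luminescent ONE-Glo read-out after 24 hr, 37 C exposure of double-stable HepG2-CYP2B6-hCAR reporter cells to a 15-point compound series, in the presence of 0.75 uM PK11195 (final).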

[4] = qHTS assay to identify small molecule antagonists of the estrogen related receptor signaling pathway with the pleiotropic PPARgamma coactivator (PGC) from Tox21 10K library - cell viability counter screen (AID 1224840; active = well fitted cell-killing curve with a large enough effect in the repeat runs, not every such curve was filed as active; also: nearly all actives have a fitted effect of over 40% in size; also: potency is read from the fitted curve at half-maximal effect)
Procedure, shortened: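 Readout: fluorescence intensity from CellTiter-Fluor after 30 min at 37 C/5% CO2. Preceded by 17.5 h treatment of PGC/ERR cells with DMSO-dissolved compounds, added 6 h post-seeding.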

[5] = qHTS assay to identify small molecule agonists of the hypoxia (HIF-1) signaling pathway - cell viability counter screen (AID 1224844; calls by dose curve; also: nearly all actives have a fitted effect of over 50% in size; also: potency is read from the fitted curve at half-maximal effect)
Procedure, shortened: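 In this counter screen, HRE-bla ME-180 cell viability after 17 hrs of compound exposure at 37C was read by CellTiter-Glo luminescence, multiplexed with the beta-lactamase reporter measurement.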

[6] = qHTS assay to identify small molecule agonists of H2AX (AID 1224845; active = well fitted activation curve with a large enough effect in the signal ratio in the repeat runs, not every such curve was filed as active; the % refers to the signal ratio)
Procedure, shortened: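 Phospho-H2AX Ser139 measured by HTRF (ex 320 nm; em 665 and 620 nm) after 24 hr antibody incubation. Compounds, 15 concentrations, 0.76% DMSO, were applied to CHO-K1 cells for 3hr at 37C before lysis.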

[7] = qHTS assay to identify small molecule agonists of the hypoxia (HIF-1) signaling pathway (AID 1224846; active = well fitted activation curve with a large enough effect in the signal ratio in the repeat runs, not every such curve was filed as active; the % refers to the signal ratio)
Procedure, shortened: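 ME-180 HRE-bla reporter cells; compounds in DMSO, 17 h at 37C; read-out beta-lactamase via CCF4-AM FRET.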

[8] = qHTS RealTime-Glo MT Cell Viability Assay in HepG2 cells - 24 hour (AID 1224867); also: nearly all actives have a fitted effect of over 50% in size
Procedure, shortened: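 HepG2 cells (600/well) were dispensed with RealTime-Glo reagents, incubated 5 h at 37 °C, then treated with compounds in DMSO for up to 40 h. Nonlytic NanoLuc luminescence reflecting viable cells was read at each stated time point.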

[9] = qHTS RealTime-Glo MT Cell Viability Assay in HEK293 cells - 32 hour (AID 1224868); also: nearly all actives have a fitted effect of over 50% in size; also: potency is read from the fitted curve at half-maximal effect; as to activity change, negative = cytotoxic: top concentration of the series differs between compounds
Procedure, shortened: (§1)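 HEK293 cells seeded with NanoLuc/prosubstrate reagent, rested 5 h at 37 C, then dosed and kept at 37 C up to 40 h. Nonlytic real-time luminescence from viable cells read at 0, 8, 16, 24, 32 and 40 h.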

[10] = A CellTox Green Cytotoxicity Assay to monitor cytotoxicity in HEK293 cells - 0 hour (AID 1224869); also: nearly all actives have a fitted effect of over 50% in size
Procedure, shortened: (§2)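 Real-time, in one plate: 600 HEK293 cells/well with dead-cell DNA dye, pinned compound after 5 h, 37 C incubation over 40 h; viable cells give no appreciable fluorescence.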

[11] = qHTS RealTime-Glo MT Cell Viability Assay in HepG2 cells - 40 hour (AID 1224870); also: nearly all actives have a fitted effect of over 50% in size
Procedure, shortened: (§3)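 Real-time viability: cells seeded at 600 per well together with NanoLuc and cell-permeant prosubstrate, compounds added after 5 h incubation. Luminescence tracked at 0, 8, 16, 24, 32 and 40 h of exposure.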

[12] = A CellTox Green Cytotoxicity Assay to monitor cytotoxicity in HEK293 cells - 40 hour (AID 1224871); also: nearly all actives have a fitted effect of over 45% in size; also: potency is read from the fitted curve at half-maximal effect
Procedure, shortened: as §2

[13] = qHTS RealTime-Glo MT Cell Viability Assay in HepG2 cells - 8 hour (AID 1224873); also: nearly all actives have a fitted effect of over 55% in size
Procedure, shortened: as §3

[14] = qHTS assay to identify small molecule agonists of H2AX - cell viability counter screen (AID 1224847; calls by dose curve; also: nearly all actives have a fitted effect of over 30% in size; also: potency is read from the fitted curve at half-maximal effect;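 as to activity change, negative = cytotoxicity: wild-type CHO-K1 cells; top concentration of the series differs between compounds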)
Procedure, shortened: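 Counter-screen for viability: CellTiter-Glo ATP luminescence read after 3 h compound treatment (15-point titration, 0.76% DMSO final) of CHO-K1 cells at 37C, with 30 min room-temperature reagent incubation.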

[15] = qHTS RealTime-Glo MT Cell Viability Assay in HEK293 cells - 16 hour (AID 1224872); also: nearly all actives have a fitted effect of over 50% in size; also: potency is read from the fitted curve at half-maximal effect; as to activity change, negative = cytotoxicity: top concentration of the series differs between compounds
Procedure, shortened: as §1

[16] = qHTS assay to identify small molecule antagonists of the estrogen related receptor signaling pathway with the pleiotropic PPARgamma coactivator (PGC) from Tox21 10K library (AID 1224841; call rule not given here; also: potency is read from the fitted curve at half-maximal effect)
Procedure, shortened: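 One-Glo luminescence, measured after half an hour at room temperature, quantified reporter output of PGC/ERR cells. These had been plated at 2,000 per well, incubated 6 h, dosed with compounds in DMSO, then kept 18 h at 37 C.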

[17] = qHTS assay to identify small molecule agonists of the estrogen related receptor signaling pathway with the pleiotropic PPARgamma coactivator (PGC) from Tox21 10K library (AID 1224842); also: nearly all actives have a fitted effect of over 15% in size; also: potency is read from the fitted curve at half-maximal effect
Procedure, shortened: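 Luminescence from One-Glo (30 min, room temperature) measured after PGC/ERR cells had 18 h at 37 C with pinned compound (23 nL in DMSO). Cells had been seeded at 2,000 per well and pre-incubated 6 h.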

[18] = qHTS assay to identify small molecule antagonists of the estrogen related receptor (ERR) signaling pathway from Tox21 library (AID 1224848); also: nearly all actives have a fitted effect of over 50% in size; also: potency is read from the fitted curve at half-maximal effect
Procedure, shortened: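 Luciferase luminescence (ONE-Glo, 30 min room temperature) was the read-out. Cells of the NTP-supplied ERR line, 2,000 per well, were given 6 h at 37 C before compound addition in DMSO and 18 h exposure at 37 C.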

[19] = qHTS assay to identify small molecule agonists of the estrogen related receptor (ERR) signaling pathway from Tox21 library (AID 1224849; calls by dose curve; also: nearly all actives have a fitted effect of over 15% in size); settings: ERR reporter cell line, ONE-Glo luciferase, 18 h; at 92.4 µM (top of the series) unless noted
Procedure, shortened: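 Luciferase activity in ERR pathway reporter cells served as the agonist readout; exposure lasted 18 h at 37 C, with ONE-Glo detection after 30 min at room temperature.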

[20] = molecular target: Thyrotropin receptor (Homo sapiens) (UniProt P16473); experiment: qHTS assay to identify small molecule agonists of the thyroid stimulating hormone receptor (TSHR) signaling pathway (AID 1224843; calls by dose curve; also: nearly all actives have a fitted effect of over 45% in size)
Procedure, shortened: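 Agonist activity read as cAMP rise via d2/cryptate HTRF competition, 1 h room-temperature detection, in HEK293 cells expressing TSHR. Fifteen-point titrations, each run in triplicate, with a 30 min room-temperature incubation beforehand.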
% is scaled to controls: 0 for no effect and ±100 for the full control effect.

Sequence of Nuclear receptor subfamily 1 group I member 3 (Homo sapiens) (Q14994 whole entry, looked up): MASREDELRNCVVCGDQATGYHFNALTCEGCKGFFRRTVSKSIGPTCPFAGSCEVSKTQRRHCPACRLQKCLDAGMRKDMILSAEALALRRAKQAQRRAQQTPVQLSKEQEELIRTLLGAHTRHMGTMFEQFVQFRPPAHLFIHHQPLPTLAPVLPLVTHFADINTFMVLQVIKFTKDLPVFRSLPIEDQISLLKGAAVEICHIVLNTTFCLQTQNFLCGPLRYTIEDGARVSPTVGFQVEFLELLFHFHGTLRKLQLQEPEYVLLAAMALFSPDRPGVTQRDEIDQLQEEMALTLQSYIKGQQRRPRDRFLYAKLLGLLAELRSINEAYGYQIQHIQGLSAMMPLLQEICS
Sequence of Thyrotropin receptor (Homo sapiens) (P16473 whole entry, looked up): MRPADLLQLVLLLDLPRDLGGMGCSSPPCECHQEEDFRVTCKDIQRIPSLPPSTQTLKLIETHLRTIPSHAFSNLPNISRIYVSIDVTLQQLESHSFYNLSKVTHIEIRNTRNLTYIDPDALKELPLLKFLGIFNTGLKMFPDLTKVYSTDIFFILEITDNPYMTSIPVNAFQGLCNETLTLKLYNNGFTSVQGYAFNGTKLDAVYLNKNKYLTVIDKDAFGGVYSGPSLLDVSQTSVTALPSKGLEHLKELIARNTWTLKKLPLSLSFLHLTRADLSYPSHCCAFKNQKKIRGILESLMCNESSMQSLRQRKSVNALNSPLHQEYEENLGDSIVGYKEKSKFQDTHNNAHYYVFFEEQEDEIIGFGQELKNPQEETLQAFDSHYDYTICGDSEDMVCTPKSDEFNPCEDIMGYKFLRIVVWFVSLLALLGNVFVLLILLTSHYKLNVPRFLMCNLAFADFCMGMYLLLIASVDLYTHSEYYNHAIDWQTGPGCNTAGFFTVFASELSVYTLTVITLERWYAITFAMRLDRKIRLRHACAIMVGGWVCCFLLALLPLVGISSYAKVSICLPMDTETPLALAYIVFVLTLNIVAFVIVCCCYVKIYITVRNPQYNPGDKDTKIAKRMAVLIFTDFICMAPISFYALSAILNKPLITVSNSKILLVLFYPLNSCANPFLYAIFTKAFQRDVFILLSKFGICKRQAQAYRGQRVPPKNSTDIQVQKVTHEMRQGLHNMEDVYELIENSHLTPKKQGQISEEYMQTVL

CSc1nnc(C(C)(C)C)c(=O)[nH]1
inactive: Potency [1] | Potency [2] | Potency [3] | Potency [4] | Potency [5] | Potency [6] | Potency [7] | Potency [8] | Potency [9] | Potency [10] | Potency [11] | Potency [12] | Potency [13]

CC1CCC(C(C)(C)O)CC1 (stereo unspecified)
inactive: Potency [1] | Potency [2] | Potency [3] | Potency [4] | Potency [5] | Potency [6] | Potency [7] | Potency [14] | Potency [8] | Potency [9] | Potency [10] | Potency [11] | Potency [12] | Potency [15] | Potency [13]

Oc1ccc(Cl)cc1C1CCCC1
active: Potency [14] 56.6 µM | Potency [15] 24.5 µM
inactive: Potency [1] | Potency [2] | Potency [4] | Potency [16] | Potency [17] | Potency [6] | Potency [18] | activity change, positive = activation [19] 6.21% | Potency [8] | Potency [10] | Potency [11] | Potency [13]

CN1CC[C@H](c2c(O)cc(O)c3c(=O)cc(-c4ccccc4Cl)oc23)[C@H](O)C1
active: Potency [1] 0.0944 µM | Potency [2] 0.596 µM | Potency [17] 0.531 µM | Potency [9] 0.19 µM
inactive: Potency [4] | Potency [16] | Potency [18] | activity change, positive = activation [19] 28.6% [at 42.5 µM] | Potency [8] | Potency [10] | Potency [11] | Potency [13]

O=S(=O)(c1ccc(OCc2ccccc2)cc1)c1ccccc1O
active: Potency [14] 45 µM | Potency [18] 19.3 µM
inactive: Potency [1] | Potency [2] | Potency [4] | Potency [20] | Potency [5] | Potency [6] | activity change, positive = activation [19] -29% | Potency [8] | Potency [10] | Potency [11] | Potency [13]

C=CC(C)(C)O
inactive: Potency [1] | Potency [2] | Potency [3] | Potency [4] | Potency [7] | Potency [8] | Potency [9] | Potency [10] | Potency [11] | Potency [12] | Potency [13]

CN1CCN(CCCN2c3ccccc3Sc3ccc(C(F)(F)F)cc32)CC1
inactive: Potency [1] | Potency [2] | Potency [17] | Potency [20] | activity change, positive = activation [19] -69.1% [at 42.5 µM] | Potency [10]
active: Potency [4] 29.8 µM | Potency [16] 29.8 µM | Potency [5] 16.9 µM | Potency [18] 33.5 µM | Potency [9] 23.9 µM | Potency [12] 26.8 µM | Potency [15] 21.3 µM

N#CCCOCCC#N
inactive: Potency [1] | Potency [2] | Potency [4] | Potency [5] | Potency [7] | Potency [18] | activity change, positive = activation [19] 1.08% | Potency [8] | Potency [9] | Potency [10] | Potency [15] | Potency [13]

C=C[Si](C)(C)Cl
inactive: activity change, negative = cytotoxicity [1] -8.76% [at 8.39 µM] | viability change, negative = cytotoxic [4] 3.07% [at 8.39 µM] | activation [20] -10.3% [at 8.39 µM] | activity change, negative = cytotoxicity [5] -0.253% [at 6.97 µM] | activation (H2AX phosphorylation) [6] 0.0782% [at 14 µM] | activation [7] 0.268% [at 7.01 µM] | activity change, negative = cytotoxicity [14] -1.05% [at 14 µM] | activity change, negative = cytotoxicity [8] -0.615% [at 6.97 µM] | activity change, negative = cytotoxic [9] -3.52% [at 6.97 µM] | cytotoxicity [10] -1.84% [at 6.97 µM] | activity change, negative = cytotoxic [11] 24.3% [at 6.97 µM] | activity change, negative = cytotoxicity [15] -7.44% [at 6.97 µM] | viability change, negative = cytotoxic [13] -15.7% [at 6.97 µM]

Reference: PubChem BioAssay (Tox21)
